Source: ChEMBL document CHEMBL3988442, “University of Dundee, Small-Polar-MMV Screening Library” (2021)
For some assays here: Potency and affinity values are given separately.

Key:
[1] = molecular target: T1, Methionyl-tRNA synthetase, putative (Leishmania donovani (strain BPK282A1)) (UniProt E9BF75); experiment: Leishmania donovani Methionine tRNA synthetase (LdMetRS):v7. Dose response assay; assay type: functional; set-up: conc 80 nM, time 150 minutes
T1 sequence (whole entry): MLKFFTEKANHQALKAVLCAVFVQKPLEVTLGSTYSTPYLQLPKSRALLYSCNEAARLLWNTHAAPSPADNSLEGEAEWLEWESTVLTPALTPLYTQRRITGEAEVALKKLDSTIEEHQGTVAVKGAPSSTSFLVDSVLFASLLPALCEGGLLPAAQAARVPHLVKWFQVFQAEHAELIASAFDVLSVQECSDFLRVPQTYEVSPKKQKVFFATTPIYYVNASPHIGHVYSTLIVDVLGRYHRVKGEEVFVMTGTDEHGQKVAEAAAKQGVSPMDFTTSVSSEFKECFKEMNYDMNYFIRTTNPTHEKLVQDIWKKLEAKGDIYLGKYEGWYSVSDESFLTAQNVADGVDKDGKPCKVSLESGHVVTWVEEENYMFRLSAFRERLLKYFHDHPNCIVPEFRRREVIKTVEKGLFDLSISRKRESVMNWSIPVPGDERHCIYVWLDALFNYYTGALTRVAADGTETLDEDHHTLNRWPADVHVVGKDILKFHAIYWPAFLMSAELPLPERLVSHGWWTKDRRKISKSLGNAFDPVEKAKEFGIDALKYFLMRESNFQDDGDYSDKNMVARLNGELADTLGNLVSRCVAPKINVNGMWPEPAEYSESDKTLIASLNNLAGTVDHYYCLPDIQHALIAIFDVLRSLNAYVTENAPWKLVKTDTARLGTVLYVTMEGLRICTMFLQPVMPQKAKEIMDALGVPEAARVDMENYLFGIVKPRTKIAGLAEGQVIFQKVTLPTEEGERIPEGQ

[2] = molecular target: Protein translocase subunit SecA (Escherichia coli (strain K12)) (UniProt P10408); experiment: Assay to Identify E. coli SecA ATPase Inhibitors; assay type: functional; set-up: scale not given: direction of the effect not stated beside the values; settings: 30 µM
[3] = molecular target: T2, Ubiquitin-activating enzyme e1, putative (Leishmania donovani (strain BPK282A1)) (UniProt E9BSI1); experiment: Leishmania donovani Ubiquitin Activating Enzyme (LdE1); assay type: functional; set-up: scale not given: direction of the effect not stated beside the values; settings: 30 µM
T2 sequence (whole entry): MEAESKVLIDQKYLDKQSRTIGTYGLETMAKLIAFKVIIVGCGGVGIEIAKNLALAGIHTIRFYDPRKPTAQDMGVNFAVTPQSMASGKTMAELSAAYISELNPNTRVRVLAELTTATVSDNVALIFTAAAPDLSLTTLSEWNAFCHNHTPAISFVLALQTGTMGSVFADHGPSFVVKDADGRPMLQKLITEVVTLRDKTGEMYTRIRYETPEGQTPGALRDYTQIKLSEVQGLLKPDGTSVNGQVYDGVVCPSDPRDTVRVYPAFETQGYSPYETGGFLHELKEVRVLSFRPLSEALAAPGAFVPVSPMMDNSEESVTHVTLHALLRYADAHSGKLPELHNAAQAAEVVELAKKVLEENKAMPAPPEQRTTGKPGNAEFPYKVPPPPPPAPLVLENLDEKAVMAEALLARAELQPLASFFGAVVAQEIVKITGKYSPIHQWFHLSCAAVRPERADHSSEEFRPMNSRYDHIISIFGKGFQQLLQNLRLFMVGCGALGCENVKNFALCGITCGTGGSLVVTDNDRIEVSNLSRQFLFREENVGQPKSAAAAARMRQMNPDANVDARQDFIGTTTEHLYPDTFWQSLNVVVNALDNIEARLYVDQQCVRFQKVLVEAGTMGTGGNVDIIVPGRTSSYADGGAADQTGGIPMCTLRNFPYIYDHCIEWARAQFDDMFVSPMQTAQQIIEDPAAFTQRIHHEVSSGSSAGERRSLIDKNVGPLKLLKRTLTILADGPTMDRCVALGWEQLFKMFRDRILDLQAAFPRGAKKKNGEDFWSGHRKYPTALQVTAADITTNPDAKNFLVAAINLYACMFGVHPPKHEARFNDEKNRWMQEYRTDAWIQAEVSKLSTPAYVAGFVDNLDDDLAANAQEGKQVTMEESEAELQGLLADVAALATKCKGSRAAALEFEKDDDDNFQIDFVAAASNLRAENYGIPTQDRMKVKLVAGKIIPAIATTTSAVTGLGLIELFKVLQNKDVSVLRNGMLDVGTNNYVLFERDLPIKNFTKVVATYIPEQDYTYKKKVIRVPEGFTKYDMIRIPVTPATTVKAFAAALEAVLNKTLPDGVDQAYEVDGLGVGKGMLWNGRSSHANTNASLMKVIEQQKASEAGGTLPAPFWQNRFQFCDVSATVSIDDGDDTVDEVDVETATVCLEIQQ

[4] = molecular target: AMP-activated protein kinase, AMPK (Homo sapiens) (UniProt P54646+O43741+P54619+Q9UGJ0+Q9Y478+Q13131+Q9UGI9); experiment: AMP-dependent Kinase enzyme assay. An in vitro enzyme assay that detects ADP turnover that is directly proportional to AMPK activity. This uses naive AMPK that is activated during the assay with MK-8722; assay type: functional; set-up: scale not given: direction of the effect not stated beside the values; settings: 30 µM
[5] = molecular target: Sialic acid-binding Ig-like lectin 9 (Homo sapiens) (UniProt Q9Y336); experiment: Hs-Siglec9 ALPHAscreen SOP 20170721; set-up: scale not given: direction of the effect not stated beside the values; settings: 10 µM
Trypanosoma cruzi = experiment: Trypanosoma cruzi phosphomannomutase and mannose-1-phosphate guanylyltransferase assay; assay type: functional; set-up: scale not given: direction of the effect not stated beside the values; settings: 10 µM
[6] = molecular target: T3, Arginase-2, mitochondrial (Homo sapiens) (UniProt P78540); experiment: in vitro enzyme assay to detect the production of urea directly proportional to the activity of Arginase II; assay type: functional; set-up: scale not given: in the data most compounds retested in dose-response had high values; settings: 33.3 µM
T3 sequence (whole entry): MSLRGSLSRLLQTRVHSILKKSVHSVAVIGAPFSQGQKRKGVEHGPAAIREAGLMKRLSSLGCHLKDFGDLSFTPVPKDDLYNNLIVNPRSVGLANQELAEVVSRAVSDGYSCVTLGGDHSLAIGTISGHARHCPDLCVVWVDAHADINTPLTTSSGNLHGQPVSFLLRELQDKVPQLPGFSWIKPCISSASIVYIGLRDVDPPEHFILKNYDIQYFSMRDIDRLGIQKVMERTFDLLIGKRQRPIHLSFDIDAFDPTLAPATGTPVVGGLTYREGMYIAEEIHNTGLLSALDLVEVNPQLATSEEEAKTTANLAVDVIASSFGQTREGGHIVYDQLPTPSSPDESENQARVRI

[7] = molecular target: T4, Proteasome subunit beta (Trypanosoma cruzi) (UniProt O96673); experiment: Trypanosoma cruzi proteasome chymotrypsin-like activity (TcProtChymo) assay.; assay type: functional; set-up: scale not given: in the data most compounds retested in dose-response had high values; settings: 9.37 µM
T4 sequence (whole entry): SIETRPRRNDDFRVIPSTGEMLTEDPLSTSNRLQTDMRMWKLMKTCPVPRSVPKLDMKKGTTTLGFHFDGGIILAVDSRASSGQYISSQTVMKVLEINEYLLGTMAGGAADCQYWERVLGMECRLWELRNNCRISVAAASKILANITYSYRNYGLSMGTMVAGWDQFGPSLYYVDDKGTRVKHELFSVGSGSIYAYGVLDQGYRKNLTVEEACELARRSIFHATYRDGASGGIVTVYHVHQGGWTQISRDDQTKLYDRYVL

Homo sapiens = species: Homo sapiens; experiment: To identify inhibition of the IFN signalling (Jak-Stat) pathway via expression of an eGFP reporter gene under the control of an IFN-stimulated response element (ISRE) containing MxA promoter.; assay type: functional; set-up: scale not given: direction of the effect not stated beside the values; settings: 30 µM
[8] = molecular target: T5, Tyrosyl-tRNA synthetase, putative (Trypanosoma cruzi (strain CL Brener)) (UniProt Q4DSP6); experiment: Trypanosoma cruzi tyrosyl tRNA synthetase (TcYRS) _High Tyrosine SOP; assay type: functional; set-up: scale not given: in the data most compounds retested in dose-response had high values; settings: 30 µM
T5 sequence (whole entry): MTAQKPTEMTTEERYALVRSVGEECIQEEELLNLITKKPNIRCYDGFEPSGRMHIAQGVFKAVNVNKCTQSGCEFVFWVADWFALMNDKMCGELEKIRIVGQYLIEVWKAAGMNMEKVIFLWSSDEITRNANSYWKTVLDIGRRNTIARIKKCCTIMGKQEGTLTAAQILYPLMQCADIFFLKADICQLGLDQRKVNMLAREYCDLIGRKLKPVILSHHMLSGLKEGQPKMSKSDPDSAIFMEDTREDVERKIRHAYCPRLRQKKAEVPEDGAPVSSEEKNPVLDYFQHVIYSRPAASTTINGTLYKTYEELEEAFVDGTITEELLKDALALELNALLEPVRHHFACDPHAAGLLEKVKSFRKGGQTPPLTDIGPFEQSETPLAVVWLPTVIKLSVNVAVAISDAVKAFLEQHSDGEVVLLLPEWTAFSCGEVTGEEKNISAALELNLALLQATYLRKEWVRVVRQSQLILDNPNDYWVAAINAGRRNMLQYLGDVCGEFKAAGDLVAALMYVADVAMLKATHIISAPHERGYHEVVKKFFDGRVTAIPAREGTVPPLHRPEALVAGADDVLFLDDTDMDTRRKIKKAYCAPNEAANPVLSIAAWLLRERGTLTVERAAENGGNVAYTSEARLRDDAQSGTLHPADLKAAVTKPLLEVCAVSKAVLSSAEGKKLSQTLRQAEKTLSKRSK

[9] = molecular target: T5, Tyrosyl-tRNA synthetase, putative (Trypanosoma cruzi (strain CL Brener)); experiment: Trypanosoma cruzi tyrosyl tRNA synthetase (TcYRS) SOP; assay type: functional; set-up: scale not given: direction of the effect not stated beside the values; settings: 30 µM
[10] = molecular target: Chromo domain-containing protein 1 (Saccharomyces cerevisiae (strain ATCC 204508 / S288c) (Baker's yeast)) (UniProt P32657); experiment: ScCHD-1 Enzyme Inhibition Assay; assay type: functional; set-up: scale not given: in the data most compounds retested in dose-response had high values; settings: 30 µM
Sequence of Chromo domain-containing protein 1 (Saccharomyces cerevisiae (strain ATCC 204508 / S288c) (Baker's yeast)) (P32657 whole entry, the tested form may be a part): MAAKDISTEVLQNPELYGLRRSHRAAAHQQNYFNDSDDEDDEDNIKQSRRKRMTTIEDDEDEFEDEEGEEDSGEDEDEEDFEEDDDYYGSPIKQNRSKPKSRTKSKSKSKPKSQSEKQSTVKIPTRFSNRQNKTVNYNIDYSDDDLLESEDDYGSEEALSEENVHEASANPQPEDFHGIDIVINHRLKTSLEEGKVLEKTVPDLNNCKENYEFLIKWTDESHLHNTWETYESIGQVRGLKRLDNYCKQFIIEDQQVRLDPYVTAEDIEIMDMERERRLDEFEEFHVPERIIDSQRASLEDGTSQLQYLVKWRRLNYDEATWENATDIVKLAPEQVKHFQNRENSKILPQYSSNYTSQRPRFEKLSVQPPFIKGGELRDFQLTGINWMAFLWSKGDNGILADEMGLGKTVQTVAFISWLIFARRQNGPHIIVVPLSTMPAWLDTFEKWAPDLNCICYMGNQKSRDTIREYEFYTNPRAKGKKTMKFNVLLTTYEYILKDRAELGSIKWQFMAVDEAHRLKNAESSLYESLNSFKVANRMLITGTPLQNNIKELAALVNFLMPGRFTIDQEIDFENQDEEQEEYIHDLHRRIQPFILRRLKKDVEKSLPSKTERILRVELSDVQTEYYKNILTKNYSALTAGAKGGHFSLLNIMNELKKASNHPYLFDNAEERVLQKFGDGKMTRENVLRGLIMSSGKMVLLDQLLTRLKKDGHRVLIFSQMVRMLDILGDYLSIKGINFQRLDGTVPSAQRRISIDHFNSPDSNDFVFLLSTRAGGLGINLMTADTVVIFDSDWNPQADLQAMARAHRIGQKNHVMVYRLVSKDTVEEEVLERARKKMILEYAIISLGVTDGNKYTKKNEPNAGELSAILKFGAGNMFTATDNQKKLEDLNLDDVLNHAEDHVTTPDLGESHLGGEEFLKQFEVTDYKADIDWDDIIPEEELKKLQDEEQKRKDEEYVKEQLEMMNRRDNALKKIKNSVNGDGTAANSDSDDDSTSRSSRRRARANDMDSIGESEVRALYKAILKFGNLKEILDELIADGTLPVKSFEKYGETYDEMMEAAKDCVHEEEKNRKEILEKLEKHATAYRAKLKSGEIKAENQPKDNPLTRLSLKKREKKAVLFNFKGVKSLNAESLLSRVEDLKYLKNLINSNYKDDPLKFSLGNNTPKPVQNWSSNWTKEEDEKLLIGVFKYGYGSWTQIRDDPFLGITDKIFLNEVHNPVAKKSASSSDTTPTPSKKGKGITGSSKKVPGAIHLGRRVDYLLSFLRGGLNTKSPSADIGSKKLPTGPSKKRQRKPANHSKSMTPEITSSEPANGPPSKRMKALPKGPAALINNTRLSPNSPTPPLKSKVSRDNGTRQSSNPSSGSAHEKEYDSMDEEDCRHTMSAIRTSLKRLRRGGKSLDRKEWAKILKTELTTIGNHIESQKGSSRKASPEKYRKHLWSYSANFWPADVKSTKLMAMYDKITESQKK

Sequence of Protein translocase subunit SecA (Escherichia coli (strain K12)) (P10408 whole entry): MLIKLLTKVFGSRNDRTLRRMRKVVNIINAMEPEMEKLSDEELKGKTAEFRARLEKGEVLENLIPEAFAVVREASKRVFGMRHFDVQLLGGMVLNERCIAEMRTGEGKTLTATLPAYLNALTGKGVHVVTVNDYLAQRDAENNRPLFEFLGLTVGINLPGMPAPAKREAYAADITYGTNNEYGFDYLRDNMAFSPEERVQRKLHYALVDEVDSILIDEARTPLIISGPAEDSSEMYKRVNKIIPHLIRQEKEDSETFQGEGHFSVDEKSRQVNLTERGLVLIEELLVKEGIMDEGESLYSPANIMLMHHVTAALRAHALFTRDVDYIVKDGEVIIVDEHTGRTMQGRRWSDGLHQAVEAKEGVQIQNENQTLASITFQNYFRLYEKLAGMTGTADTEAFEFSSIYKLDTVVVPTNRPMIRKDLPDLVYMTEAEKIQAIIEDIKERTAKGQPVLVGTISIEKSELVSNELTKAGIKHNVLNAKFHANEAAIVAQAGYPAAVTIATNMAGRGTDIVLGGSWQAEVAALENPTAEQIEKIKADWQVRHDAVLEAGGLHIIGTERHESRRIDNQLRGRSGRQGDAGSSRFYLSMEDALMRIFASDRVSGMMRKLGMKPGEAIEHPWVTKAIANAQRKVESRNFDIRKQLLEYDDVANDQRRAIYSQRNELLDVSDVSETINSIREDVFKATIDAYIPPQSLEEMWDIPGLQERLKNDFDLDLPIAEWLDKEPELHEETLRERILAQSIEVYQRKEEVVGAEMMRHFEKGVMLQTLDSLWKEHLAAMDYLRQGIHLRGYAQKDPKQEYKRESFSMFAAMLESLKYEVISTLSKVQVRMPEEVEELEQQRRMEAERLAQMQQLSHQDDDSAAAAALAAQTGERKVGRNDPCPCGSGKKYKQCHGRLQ
Sequence of Sialic acid-binding Ig-like lectin 9 (Homo sapiens) (Q9Y336 whole entry): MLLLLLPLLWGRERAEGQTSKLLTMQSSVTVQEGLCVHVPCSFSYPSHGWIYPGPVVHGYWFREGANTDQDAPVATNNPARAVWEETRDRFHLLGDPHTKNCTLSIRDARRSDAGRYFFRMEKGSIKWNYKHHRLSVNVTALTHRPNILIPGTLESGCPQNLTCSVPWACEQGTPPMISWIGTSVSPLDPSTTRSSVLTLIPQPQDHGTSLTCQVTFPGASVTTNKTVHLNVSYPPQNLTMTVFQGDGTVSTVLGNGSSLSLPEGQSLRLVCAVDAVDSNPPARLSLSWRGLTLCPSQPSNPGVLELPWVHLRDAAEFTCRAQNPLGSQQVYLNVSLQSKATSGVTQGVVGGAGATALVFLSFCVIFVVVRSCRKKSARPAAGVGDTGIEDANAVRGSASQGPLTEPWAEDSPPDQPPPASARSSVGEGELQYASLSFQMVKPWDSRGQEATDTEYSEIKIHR

With `COC1CCCC(Nc2nc(Nc3ccc(F)c(F)c3)nc3c2cnn3C)C1` (configuration not stated) the PXC50 ([1]; BOTTOM 3.912528548, HILLSLOPE 1.076870083, MAX_EFFECT 68.97196262, TOP 71.78159337) was 5.18, the PXC50 ([1]; BOTTOM 5.265177704, HILLSLOPE 1.728535848, MAX_EFFECT 54.8245614, TOP 53.52484427) was 5.16 and the PXC50 ([1]; BOTTOM 8.334941311, HILLSLOPE 1.334767366, MAX_EFFECT 54.01869159, TOP 53.22848094) was 5.23. For the same molecule, the PXC50 ([1]; BOTTOM -8.876719942, HILLSLOPE 0.681128814, MAX_EFFECT 53.21888412, TOP 100.0) was 4.53, the PXC50 ([1]; MAX_EFFECT 40.38004751) was < 4 and the PXC50 ([1]; MAX_EFFECT 46.81933842) was < 4.
With `CN(c1ncnc2ccccc12)C1CCCN(c2cccnn2)C1` (configuration not stated) the PXC50 ([1]; BOTTOM 0.59496429, HILLSLOPE 1.142527095, MAX_EFFECT 61.72248804, TOP 100.0) was 4.15, the PXC50 ([1]; BOTTOM 4.775047561, HILLSLOPE 1.968197794, MAX_EFFECT 73.89635317, TOP 73.89635317) was 4.48 and the PXC50 ([1]; BOTTOM 7.086189247, HILLSLOPE 1.125976509, MAX_EFFECT 60.07005254, TOP 100.0) was 4.1. It also gave a PXC50 ([1]; BOTTOM 8.519162934, HILLSLOPE 1.512392504, MAX_EFFECT 75.36231884, TOP 100.0) of 4.28 and a PXC50 ([1]; BOTTOM -1.496045735, HILLSLOPE 1.12468747, MAX_EFFECT 69.3877551, TOP 100.0) of 4.34.
Work on `CCN(CCN(C)C)c1nc(CCN)nc2sc(C)c(C)c12` yielded a PXC50 ([1]; BOTTOM 1.153434253, HILLSLOPE 1.801290913, MAX_EFFECT 65.59139785, TOP 100.0) of 4.17, a PXC50 ([1]; BOTTOM 3.323089956, HILLSLOPE 2.865245269, MAX_EFFECT 53.13531353, TOP 100.0) of 4.01 and a PXC50 ([1]; BOTTOM 7.056148009, HILLSLOPE 0.845689164, MAX_EFFECT 65.90909091, TOP 100.0) of 4.25. For the same molecule, the PXC50 ([1]; BOTTOM 9.733141468, HILLSLOPE 1.108067768, MAX_EFFECT 69.89795918, TOP 94.34728341) was 4.35 and the PXC50 ([1]; BOTTOM -2.908093481, HILLSLOPE 0.556623138, MAX_EFFECT 55.79710145, TOP 100.0) was 4.03.
With `Cc1nc(N2CCCCC2)ncc1-c1cc(O)[nH]n1` the PXC50 ([1]; MAX_EFFECT 13.62007168) was < 4, the PXC50 ([1]; MAX_EFFECT 16.42743222) was < 4 and the PXC50 ([1]; MAX_EFFECT 31.28598848) was < 4. For the same molecule, the PXC50 ([1]; MAX_EFFECT 33.33333333) was < 4, the PXC50 ([1]; MAX_EFFECT 39.9339934) was < 4 and the Percent Effect [2] was -5.23%. For the same molecule, the Percent Effect [3] was 1.33%, the Percent Effect [4] was 13% and the Percent Effect [5] was 8.28%. It also gave a Percent Effect (Trypanosoma cruzi) of 1.18%, a Percent Effect [6] of -8.28% and a Percent Effect [7] of 6.65%. The Percent Effect (Homo sapiens) was -20%, the Percent Effect [8] was 5.29% and the Percent Effect [9] was 7.69%. For the same molecule, the Percent Effect [10] was -1.87%.
